{
  "source": "PubChem BioAssay AID1628",
  "about": "(Sanford-Burnham Center for Chemical Genomics, 2009)",
  "note": "Screen size: about 190,000 compounds; about 930 (0.49%) were called active. Some of the results follow. Results with a measured potency or affinity are listed apart. Values without a mark were called inactive.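 The calls were made as follows: active = z-score of insulin promoter reporter brightness in nuclei below -3 at 5 µM, with at least 500 cells counted; inconclusive = wells with under 500 cells, flagged as toxic or sparse; inactive = the rest.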",
  "data": [
    {"test": "decrease of insulin promoter-GFP reporter – imaging, high-content screening, mouse beta cells (AID 1628)", "conditions": "MIN6 insulin promoter GFP reporter, at 5 µM, hits give low values", "values": [
      {"smiles": "OC(CN1CCCCC1)CN(c1ccccc1)c1ccccc1", "note": "(stereo not given)", "z-score": "-4.02 (active)"},
      {"smiles": "C[n+]1cc(C(=O)N2CCCCC2)ccc1/C=C/c1c[nH]c2ccccc12", "z-score": 3.95},
      {"smiles": "CCC(c1nnnn1CCc1ccccc1)N(Cc1ccco1)Cc1cc2cccc(C)c2[nH]c1=O", "note": "(stereo not given)", "z-score": "-3.08 (active)"},
      {"smiles": "O=C(CCl)Nc1cccc2ncccc12", "z-score": 4.01},
      {"smiles": "CCOc1cc(/C=N/NC(N)=O)cc(Br)c1OCc1ccccc1F", "z-score": "-5.46 (active)"},
      {"smiles": "Cc1csc(SC(C)C(=O)NCC(=O)Nc2ccc(F)c(F)c2F)n1", "note": "(stereo not given)", "z-score": 4.91},
      {"smiles": "CCn1c(=NC(=O)c2ccc(S(=O)(=O)N(C)C)cc2)sc2cccc(OC)c21", "z-score": "-5.14 (active)"},
      {"smiles": "COc1ccc2cc(/C(C)=N/NC(=S)Nc3cc(S(=O)(=O)N4CCOCC4)ccc3N3CCOCC3)ccc2c1", "z-score": "-3.25 (active)"},
      {"smiles": "COCCNC(=S)N/N=C/c1ccc(-c2ccc([N+](=O)[O-])cc2)o1", "z-score": 5.22},
      {"smiles": "Cc1ccc(-c2nnc(Cc3ccc([N+](=O)[O-])cc3)o2)cc1", "z-score": 2.29},
      {"smiles": "Cc1cccc(Cn2c(NCCO)nc3c2c(=O)n(C)c(=O)n3C)c1", "z-score": "-9.37 (active)"},
      {"smiles": "COC(=O)N/N=C\\c1cc2c(cc1Br)OCO2", "z-score": 0.97},
      {"smiles": "Cc1oc2ncnc(N)c2c1C", "z-score": 0.96},
      {"smiles": "CCCCNc1ccc2c3c(cccc13)C(=O)N(CCCC)C2=O", "z-score": 17.1},
      {"smiles": "COc1cc(Cl)c(C)cc1NC(=O)CN(C)Cc1cccc(OC)c1OC", "z-score": 3.4},
      {"smiles": "C=C(C)Cn1c(=S)[nH]c2ccccc2c1=O", "z-score": "-6.61 (active)"},
      {"smiles": "COc1ccc(N2CCN(C(=O)C3CCC(Cn4c(=S)[nH]c5ccccc5c4=O)CC3)CC2)cc1", "note": "(stereo not given)", "z-score": "-3.35 (active)"},
      {"smiles": "Cc1cc(=O)oc2cc(OC(=O)c3ccccc3)ccc12", "z-score": -0.09},
      {"smiles": "O=C(Nc1nc(-c2ccc3c(c2)OCO3)cs1)c1ccncc1", "z-score": "-4.14 (active)"},
      {"smiles": "COCC(C)n1c(SCC(=O)NC(=O)Nc2ccc3c(c2)OCCO3)nc2ccccc2c1=O", "note": "(stereo not given)", "z-score": "-4.52 (active)"},
      {"smiles": "CCN(C#N)c1nc(NC(C)C)nc(NC(C)C)n1", "z-score": "-6.16 (active)"},
      {"smiles": "Cc1cc(C)nc(SCSc2nc(C)cc(C)n2)n1", "z-score": 4.55},
      {"smiles": "CCOc1ccc(-c2c(C#N)c(N)nc3sc(C(=O)c4ccccc4)c(N)c23)cc1", "z-score": 9.11},
      {"smiles": "O=C(Nc1ccc(Cl)cn1)c1ccc([N+](=O)[O-])o1", "z-score": "-3.08 (active)"},
      {"smiles": "CCOC(=O)c1ccc(Nc2ccc(-c3ccc(OC)c(OC)c3)nn2)cc1", "z-score": "-3.46 (active)"},
      {"smiles": "CCc1ccc(N2CC(O)(c3cccs3)[N+]3=C2SCCC3)cc1", "note": "(stereo not given)", "z-score": "-3.76 (active)"},
      {"smiles": "CCCCc1c(C)nn(-c2nnc3c4ccccc4n(CC)c3n2)c1C", "z-score": "-3.04 (active)"},
      {"smiles": "Cc1c(N=C2N=C(NC(=O)c3cccs3)c3ccccc32)c(=O)n(-c2ccccc2)n1C", "z-score": 6.23},
      {"smiles": "CC1(C)Cc2c(c(N3CCOCC3)nc3sc4c(NCc5ccco5)nnnc4c23)CS1", "z-score": "-6.38 (active)"},
      {"smiles": "Cc1nonc1NC(=O)CSc1nc2c(C)cccc2cc1C#N", "z-score": 12.5},
      {"smiles": "Cc1ccc(-c2cc(-c3ccco3)c3c(N)c(C(=O)NN)oc3n2)cc1", "z-score": 3.03},
      {"smiles": "CN1/C(=C\\C(=O)C[n+]2ccc3ccccc3c2)C(C)(C)c2ccccc21", "z-score": "-4.73 (active)"},
      {"smiles": "Cc1ccc(Nc2nc3c([nH]2)c(=O)n(C)c(=O)n3C)cc1", "z-score": 3.32},
      {"smiles": "CC(=O)Nc1ccc(NC(=O)C(=O)c2cn(CC(=O)N3CCCCC3)c3ccccc23)cc1", "z-score": 2.61},
      {"smiles": "CC1(C)CC(=O)c2sc(NS(=O)(=O)Cc3ccccc3)nc2C1", "z-score": 1.07},
      {"smiles": "Nc1c(C(=O)c2cccs2)sc2nsc(SCCN3CCCCC3)c12", "z-score": 8.75},
      {"smiles": "N#Cc1cccc(NC(=O)COC(=O)CCc2nc3ccccc3c(=O)[nH]2)c1", "z-score": 1.59},
      {"smiles": "COc1cc(NC(=O)Cn2cnc3sc(C)c(S(=O)(=O)N4CCN(C)CC4)c3c2=O)cc(OC)c1OC", "z-score": 1.41},
      {"smiles": "N#C/C(=C/c1ccc(N2CCCCC2)o1)C(=O)Nc1ccc2ccccc2c1", "z-score": 12.9},
      {"smiles": "N#C/C(=C/c1ccc(-c2ccc(S(N)(=O)=O)cc2)o1)c1nc2ccccc2s1", "z-score": 16.5},
      {"smiles": "CCn1c(CN2CCCCCC2=O)nnc1SCc1cnc(-c2ccccc2)s1", "z-score": "-3.13 (active)"},
      {"smiles": "Cc1ccc(-c2nc(C#N)c(NCCN3CCCCC3)o2)cc1", "z-score": "-3.25 (active)"},
      {"smiles": "CCOC(=O)c1ccc(NC(=O)C2(c3ccc(OC)cc3)CCCC2)cc1", "z-score": "-5.09 (active)"},
      {"smiles": "Cc1cccc(C2C3=C(Nc4[nH]n(-c5ccccc5)c(=O)c42)c2ccccc2C3=O)c1", "note": "(stereo not given)", "z-score": "-4.1 (active)"},
      {"smiles": "CCOC(=O)/C(=C\\C=C1/Sc2cc(OCC)c(OCC)cc2N1CC)C(C)=O", "z-score": 16.7},
      {"smiles": "N#C/C(=C/c1ccc(N2CCCCCC2)o1)c1ccc(Cl)cc1", "z-score": 16.2},
      {"smiles": "CCOC(=O)C(C(C)=O)C(c1ccc(OCCC(C)C)cc1)C(C(C)=O)C(=O)OCC", "note": "(stereo not given)", "z-score": 0.98},
      {"smiles": "COc1ccccc1N1CCN(C/C(O)=C(\\C#N)c2nc(-c3ccccc3)cs2)CC1", "z-score": 3.2},
      {"smiles": "COc1ccccc1N1CCN(c2cc(C)nc3nc(C)nn23)CC1", "z-score": 1.58},
      {"smiles": "N#C/C(=C/c1ccc(N2CCOCC2)o1)c1nc2ccccc2[nH]1", "z-score": 15},
      {"smiles": "CCN(CC)c1ccc(/C=C(\\C#N)C(=O)c2ccc(Br)cc2)cc1", "z-score": 3.66},
      {"smiles": "CCCCn1c(CCC(=O)O)nc2cc(S(=O)(=O)N(C)C)ccc21", "z-score": "-3.06 (active)"},
      {"smiles": "COc1ccc(C2C=C(c3cccs3)Nc3nc(CCCO)nn32)cc1", "note": "(stereo not given)", "z-score": 5.85},
      {"smiles": "CCCCCc1cc(=O)oc2c(C(CCN3CCCC(C)C3)c3ccc(OC)cc3)c(OC)cc(OC)c12", "note": "(stereo not given)", "z-score": "-3.09 (active)"},
      {"smiles": "O=C(COC(=O)c1ccco1)Nc1ccc2c(c1)OCCO2", "z-score": 0.45},
      {"smiles": "Nc1c(C(=O)C2CC2)sc2nc(-c3ccccc3)cc(C(F)(F)F)c12", "z-score": 11.2},
      {"smiles": "N#C/C(=C/c1ccc(N2CCOCC2)o1)c1ccc(Cl)cc1", "z-score": 7.33},
      {"smiles": "Cc1nn(C)c(C)c1NC(=O)CSc1nnc(C)n1-c1ccccc1", "z-score": 0.56},
      {"smiles": "C=CCn1c(SCCOc2ccc(OC)cc2)nnc1C(C)NC(=O)Cc1ccc(OC)cc1", "note": "(stereo not given)", "z-score": 4.23},
      {"smiles": "CC1CC(C)CN(C(=O)c2cccc3c2-c2ccccc2C3=O)C1", "note": "(stereo not given)", "z-score": 3.97},
      {"smiles": "O=S(=O)(c1ccc2oc3ccc(S(=O)(=O)N4CCCCC4)cc3c2c1)N1CCCCC1", "z-score": "-3.18 (active)"},
      {"smiles": "O=C(O)c1ccc(N2C(=O)Nc3ccccc3N2O)cc1", "z-score": 2.34},
      {"smiles": "COc1ccc(-c2nnc3sc(C(C)N4C(=O)c5ccccc5C4=O)nn23)cc1", "note": "(stereo not given)", "z-score": 1.87},
      {"smiles": "CC(C)Oc1ccccc1C1CC(=O)Nc2cc3c(cc21)OCCO3", "note": "(stereo not given)", "z-score": "-4.18 (active)"},
      {"smiles": "CCOc1ccc(C2=C(C=Nc3c(C)n(C)n(-c4ccccc4)c3=O)C(c3ccc(F)cc3)c3ccccc3O2)cc1", "note": "(stereo not given)", "z-score": "-4.16 (active)"},
      {"smiles": "CC1CN(S(=O)(=O)c2ccc(C(=O)Nc3sc4c(c3C(N)=O)CCN(C)C4)cc2)CC(C)O1", "note": "(stereo not given)", "z-score": 11},
      {"smiles": "CCCCCOC(=O)Cn1c(N2CCCCCC2)nc2c1c(=O)[nH]c(=O)n2C", "z-score": -0.48},
      {"smiles": "COc1cc2cccc(OC)c(=O)c2c(OC)c1OC", "z-score": 0.56},
      {"smiles": "Cc1ccc(CN2CCN(/N=C/C=C/c3ccccc3[N+](=O)[O-])CC2)cc1", "z-score": "-4.13 (active)"},
      {"smiles": "COc1ccc(-c2cc(=O)c3cc(OC)ccc3o2)cc1", "z-score": -0.37},
      {"smiles": "N#CCCn1cc(C(CC(=O)c2ccc(Br)cc2)C(=O)O)c2ccccc21", "note": "(stereo not given)", "z-score": "-4.89 (active)"},
      {"smiles": "COc1ccc(/C(O)=C/c2nc3ccc(C(=O)NCCc4cccc(C)c4)cc3[nH]c2=O)cc1OC", "z-score": 4.75},
      {"smiles": "CC(C)CC(=O)c1c[nH]c(C(=O)NCCc2ccccn2)c1", "z-score": "-3.63 (active)"},
      {"smiles": "c1cc2c3c(cccc3c1)NC1(CCCCCC1)N2", "z-score": "-4.13 (active)"},
      {"smiles": "COc1ccc(N2C(=O)CCC(C(=O)NCCCN3CCC(C)CC3)C2c2ccc(OC)c(OC)c2)cc1", "note": "(stereo not given)", "z-score": 4.36},
      {"smiles": "CCCN1C(=O)/C(=C/c2c(NCCCOC(C)C)nc3c(C)cccn3c2=O)SC1=S", "z-score": 11.2},
      {"smiles": "Cc1cc(Cl)n2nc(C)c(-c3ccc(Cl)cc3)c2n1", "z-score": "-5.26 (active)"},
      {"smiles": "Cc1ccccc1N1C(=O)CC(c2c[nH]c3ccccc23)C1=O", "note": "(stereo not given)", "z-score": 3.5},
      {"smiles": "CCOc1ccc(C2C(C#N)=C(N)SC(N)=C2C#N)c(OCC)c1", "z-score": "-3.06 (active)"},
      {"smiles": "O=S(=O)(Nc1cc2nc3ccccc3nc2n1Cc1ccccc1)c1ccc(Cl)cc1", "z-score": 15.3},
      {"smiles": "Cc1cc2nc(C3CCN(Cc4nnnn4Cc4cccs4)CC3)[nH]c2cc1C", "z-score": "-3.92 (active)"},
      {"smiles": "O=C1Nc2ccc(Br)cc2C12NNc1ccccc1O2", "note": "(stereo not given)", "z-score": 14.4},
      {"smiles": "CCCc1cc(=O)[nH]c(SCC(=O)NCCCC(=O)OCC)n1", "z-score": 3.15},
      {"smiles": "CCCS(=O)(=O)N1CCC(C(=O)NCCC(C)C)CC1", "z-score": 3.11},
      {"smiles": "Fc1ccc(NC(=S)NNc2ncc(C(F)(F)F)cc2Cl)c(F)c1", "z-score": "-3.64 (active)"},
      {"smiles": "COc1ccc(-c2nnc(SCC(=O)N(Cc3ccccc3)C(C)(C)C)o2)cc1OC", "z-score": "-5.96 (active)"},
      {"smiles": "Cc1nc2ccccn2c1P(=O)(N1CCCCC1)N1CCCCC1", "z-score": 0.76},
      {"smiles": "O=C1c2cccc3c(O)ccc(c23)C(=O)N1Cc1ccccc1", "z-score": 5.05},
      {"smiles": "CCOC(=O)Cn1c2ccc(F)cc2c2nc(C)sc21", "z-score": 3.68},
      {"smiles": "CC(C)(C)c1ccc(OCC(=O)Nc2ccc3c4c(cccc24)C(=O)NC3=O)cc1", "z-score": 5.3},
      {"smiles": "O=c1cc(O)c2c(=O)n(-c3ccccc3)c3c(c2o1)CCCCCC3", "z-score": "-4.17 (active)"},
      {"smiles": "Cc1ccc(S(=O)(=O)NCc2ccncc2)c(C)c1C", "z-score": "-6.46 (active)"},
      {"smiles": "COc1ccccc1N1CCN(Cc2nc(N)nc(Nc3ccccc3)n2)CC1", "z-score": "-3.17 (active)"},
      {"smiles": "CCN(CC)c1ccc2cc(C(N)=O)/c(=N\\NC(=O)c3ccncc3)oc2c1", "z-score": 5.56},
      {"smiles": "CC(Sc1ccccc1)C(=O)NN=C1CCCCCC1", "note": "(stereo not given)", "z-score": 8.07}
    ]}
  ]
}
